Data reported in PubChem BioAssay AID1159580 (chemical genetic matrix, 2015).
Among all 5,500 compounds or so, about 2,000 (36%) were called active. About 18% were inconclusive and are not listed. No stated cut-off is given here; in the data, active means normalized growth mostly below about 0.91 (no sharp cut-off); inconclusive means no clear call, values can overlap the other calls; inactive means mostly above about 0.92. This is one part of the list.

Assay: chemical genetic growth profiling, strain panel (AID 1159580);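 further: tested at 20 µM; growth read once vehicle control cultures reached saturation at 30 °C; 1 = growth at the plate median or of vehicle wells; lower values mean less growth of the strain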
Details: S. cerevisiae deletion strains, growth OD

Measured: normalized growth

C=C1CC2C(CCC3(C)C(=O)CCC23)C2(C)C=CC(=O)C=C12 (stereo unspecified)
active: locus YAL026C, strain drs2, hits give low values 0.905 | locus YBR009C, strain hhf1, hits give low values 0.85 | locus YDR334W, strain swr1, hits give low values 0.896 | locus YDR392W, strain spt3, hits give low values 0.733 | locus YEL003W, strain gim4, hits give low values 0.912 | locus YEL037C, strain rad23, hits give low values 0.917 | locus YGL227W, strain vid30, hits give low values 0.874 | locus YJL164C, strain tpk1, hits give low values 0.916 | locus YNL071W, strain lat1, hits give low values 0.883 | locus YOR001W, strain rrp6, hits give low values 0.881
inactive: locus YAL021C, strain ccr4, hits give low values 0.958 | locus YAL030W, strain snc1, hits give low values 0.949 | locus YBL061C, strain skt5, hits give low values 0.928 | locus YBR023C, strain chs3, hits give low values 0.941 | locus YBR171W, strain sec66, hits give low values 0.92 | locus YBR231C, strain swc5, hits give low values 0.943 | locus YBR279W, strain paf1, hits give low values 0.963 | locus YCL011C, strain gbp2, hits give low values 0.935 | locus YCL016C, strain dcc1, hits give low values 0.983 | locus YCL069W, strain vba3, hits give low values 0.927 | locus YCR088W, strain abp1, hits give low values 0.947 | locus YDL005C, strain med2, hits give low values 0.942 | locus YDL040C, strain nat1, hits give low values 0.941 | locus YDR001C, strain nth1, hits give low values 0.936 | locus YDR069C, strain doa4, hits give low values 0.944 | locus YDR137W, strain rgp1, hits give low values 0.931 | locus YDR159W, strain sac3, hits give low values 0.919 | locus YDR195W, strain ref2 0.945 | locus YDR297W, strain sur2, hits give low values 0.946 | locus YDR335W, strain msn5, hits give low values 0.951 | locus YEL061C, strain CIN8 (second series), hits give low values 0.922 | locus YER015W, strain faa2, hits give low values 0.939 | locus YER016W, strain bim1, hits give low values 0.955 | locus YER111C, strain swi4, hits give low values 0.945 | locus YER155C, strain BEM2 (second series), hits give low values 0.946 | locus YFR010W, strain ubp6, hits give low values 0.928 | locus YGL167C, strain pmr1, hits give low values 0.928 | locus YGL173C, strain kem1, hits give low values 0.95 | locus YGL240W, strain doc1, hits give low values 0.95 | locus YGL253W, strain hxk2, hits give low values 0.944 | locus YHR013C, strain ard1, hits give low values 0.908 | locus YHR027C, strain rpn1, hits give low values 0.93 | locus YHR142W, strain chs7, hits give low values 0.905 | locus YJL092W, strain hpr5, hits give low values 0.932 | locus YJL095W, strain BCK1 (second series), hits give low values 0.952 | locus YJL115W, strain asf1, hits give low values 0.928 | locus YJL129C, strain trk1, hits give low values 0.96 | locus YJL154C, strain vps35, hits give low values 0.936 | locus YJL166W, strain qcr8, hits give low values 0.962 | locus YJL187C, strain SWE1, hits give low values 0.939 | locus YKL160W, strain elf1, hits give low values 0.998 | locus YKR026C, strain gcn3, hits give low values 0.939 | locus YKR091W, strain srl3, hits give low values 0.95 | locus YLL001W, strain dnm1, hits give low values 1.01 | locus YLL026W, hits give low values 0.936 | locus YLL041C, strain sdh2, hits give low values 0.939 | locus YLR027C, strain aat2, hits give low values 0.98 | locus YLR221C, strain rsa3, hits give low values 0.992 | locus YLR258W, strain gsy2, hits give low values 0.945 | locus YLR262C, strain YPT6 (second series), hits give low values 0.925 | locus YLR320W, strain mms22, hits give low values 0.991 | locus YLR342W, strain FKS1, hits give low values 0.929 | locus YLR357W, strain rsc2, hits give low values 0.991 | locus YLR370C, strain arc18, hits give low values 0.937 | locus YLR384C, strain iki3, hits give low values 0.925 | locus YML120C, strain ndi1, hits give low values 0.96 | locus YMR058W, strain fet3, hits give low values 0.929 | locus YMR125W, strain sto1, hits give low values 0.989 | locus YMR129W, hits give low values 0.928 | locus YMR205C, strain PFK2, hits give low values 0.992 | locus YMR231W, strain pep5, hits give low values 0.946 | locus YNL209W, strain ssb2, hits give low values 0.957 | locus YNL248C, strain rpa49, hits give low values 1 | locus YNL322C, strain KRE1 (second series), hits give low values 0.934 | locus YNR049C, strain mso1, hits give low values 0.932 | locus YOR070C, strain gyp1, hits give low values 0.938 | locus YOR080W, strain dia2, hits give low values 0.934 | locus YOR083W, strain WHI5, hits give low values 0.994 | locus YOR106W, strain vam3, hits give low values 0.969 | locus YOR265W, strain rbl2, hits give low values 0.948 | locus YOR270C, strain vph1, hits give low values 0.895 | locus YOR290C, strain snf2, hits give low values 0.941 | locus YPL051W, strain arl3, hits give low values 0.988 | locus YPL078C, strain atp4, hits give low values 1 | locus YPL106C, strain sse1, hits give low values 0.95 | locus YPL240C, strain hsp82, hits give low values 0.969
